From PubChem BioAssay
TDP1 cell CPT: DT40-hTDP1 cell growth loss with CPT; actives 12% (n = 420,000); Potency, µM (highest dose often 46.2 µM), for inactives: at the highest dose activity change, negative = growth inhibition, most hits filed as inhibitors; chicken DT40 Tdp1-/-;hTDP1 cells + 20 nM CPT, ATP luminescence, 48 h; note: potency is the fitted concentration of half-maximal effect; nearly all actives have a fitted effect of over 55% in size
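Chicken DT40 Tdp1-/- cells complemented with human TDP1, 400 cells/well, exposed to compounds plus 20 nM camptothecin for at least 48 h at 37 C; viability read as ATP content by CellTiter-Glo luminescence.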
DT40 TDP1 no CPT: qHTS for Inhibitors of human tyrosyl-DNA phosphodiesterase 1 (TDP1): qHTS in cells in absence of CPT | DT40 Tdp1-/- hTDP1 cells, no CPT, ATP luminescence, 48 h | AID 686978, 2013 | actives 15% (n = 420,000) | Potency, µM (doses to about 46.2 µM), for the others: at the top dose activity change, negative = growth inhibition, hits mostly inhibitors; note: potency is the fitted concentration of half-maximal effect; nearly all actives have a fitted effect of over 55% in size
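Camptothecin absent (DMSO only). Human TDP1-complemented DT40 knockout cells, 400 cells/well, 37 °C for minimum 48 hr; ATP measured via CellTiter-Glo, 30 min dark incubation, luminescence.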
HT1080 IDH1KD tx: toxicity to HT-1080 IDH1 knockdown cells (counter line). Potency, µM (doses to about 46.1 µM), for inactives: at the top dose activity, negative = toxicity, hits mostly cytotoxic. AID 686971. actives 2% (n = 360,000). HT-1080 IDH1 knockdown viability, ATP luminescence, 48 h;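 note: potency is the fitted concentration of half-maximal effect; 0% = DMSO wells and -100% = cell-free medium wells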
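Luminescent ATP read-out (CellTiter-Glo, 10 min at room temperature) after 48 h compound exposure at 37 °C gave viability of IDH1-knockdown HT-1080 cells. Activity was normalised to DMSO and cell-free wells, then fitted as concentration-response curves.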
IL1B secr inh: blocks inflammasome-driven IL-1 beta release. THP-1 LPS/ATP IL-1B secretion, AlphaLISA, 16 h; hits give low values. activity change, % at 57.5 µM. actives 4.7% (n = 360,000); in the data active = activity change below about -50%; inconclusive = mostly about -30% to -49%
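Secreted IL-1B measured by AlphaLISA bead assay after 16 h compound exposure of THP-1 cells; compounds (final up to 57.5 uM) added 1 h before LPS (250 ng/mL) and ATP (1.25 mM) stimulation; lower signal means less secretion.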
HT1080-NT tox: kills 2HG-producing HT-1080-NT fibrosarcoma cells. HT-1080-NT fibrosarcoma viability, CellTiter-Glo ATP luminescence, 48 h. Potency, µM (highest dose often 46.1 µM), without a hit: top-dose activity, negative = less viability, hits mostly cytotoxic. actives 1.6% (n = 360,000). AID 686970;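 note: NT is the 2HG producing partner of a matched IDH1 knockdown line; potency is the fitted concentration of half-maximal effect; 0% = DMSO-treated cells and -100% = media-only wells without cells; nearly all actives have a fitted effect of over 55% in size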
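A 48-hour cytotoxicity screen used HT-1080-NT cells plated 2 hours before compound delivery. ATP-based CellTiter-Glo luminescence measured viability, normalized to DMSO and no-cell controls.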
uPA surface inh: cell surface uPA generation inhibition; cell surface uPA generation assay, qHTS; Potency, µM (series often up to 38.3 µM), without a hit: at the top dose activity change, negative = inhibition, most hits filed as inhibitors; actives 0.31% (n = 330,000); active = well fitted inhibition curve with a large enough effect; inconclusive = small, poorly fitted or top-dose-only effect; inactive = no such curve, though single readings can be large or run the other way; tested in mouse RAW 264.7 cells; note: potency is the fitted concentration of half-maximal effect; nearly all actives have a fitted effect of over 55% in size
An asterisk follows results filed as active; ? = inconclusive; / = not tested or not shown; [ ] = dose if it differs, or a comment. An excerpt weighted towards active compounds, which were near 19% of everything screened. Unless noted, calls come from the whole dose curve; as a rule, active = well fitted curve in the direction sought with a large enough effect; inconclusive = small, poorly fitted or top-dose-only effect, or another doubt; inactive = no such curve, though single readings can be large; an effect the other way counts as inactive or inconclusive. Unless noted, % is set by controls: 0 for no effect and ±100 for the full control effect.

SMILES | TDP1 cell CPT | DT40 TDP1 no CPT | HT1080 IDH1KD tx | IL1B secr inh | HT1080-NT tox | uPA surface inh
Cc1ccc(S(=O)(=O)c2nc(S(C)(=O)=O)sc2N2CCC(C)CC2)cc1 | 15µM* | 15µM* | ? | -84* | -1% | ?
COc1ccc(-c2nc(-c3ccccn3)no2)cc1 | 15µM* | ? | 9.2µM* | -1 | 8.2µM* | 1.4µM*
CC(C)(C)c1ccc(C(=O)Nc2ccc(-c3nc4ccccc4o3)c(O)c2)cc1 | 5% | -17% | / | / | / | /
COc1cc(NC(=O)N2CCC(CN3CCCCCC3)CC2)cc(OC)c1OC | 2% | -2% | / | / | / | /
COc1ccc(-c2noc(CSc3nc(N)cc(=O)[nH]3)n2)cc1 | 16µM* | 18µM* | ? | 20 | ? | -10%
CCN(C(=O)C(C)OC(=O)c1nn(-c2ccccc2C(F)(F)F)cc1O)c1ccccc1 (stereo not given) | -12% | -18% | -19% | 12 | -2% | 0%
Cc1nn(-c2ccccc2)c(Cl)c1CN(C(=O)CCl)c1cccc2ccccc12 | 5.8µM* | 6.5µM* | 5.2µM* | -98* | 4.1µM* | -12%
COc1ccc(S(=O)(=O)Nc2ccc3c(c2)C(=O)N([C@H](C)CO)C[C@H](C)[C@@H](CN(C)C(=O)Nc2ccccc2)O3)cc1 | -1% | -6% | 14% | -6 | 14% | 8%
CCC(=O)NCc1nc2ccccc2n1Cc1ccccc1 | ? | -15% | / | / | / | /
CCOc1ncccc1C(=O)Nc1ccc2nc(C)sc2c1 | ? | 18µM* | -27% | -5 | ? | -4%
COC(=O)Cn1c(CN2CCN(c3ccc(F)cc3)CC2)nc2c1c(=O)n(C)c(=O)n2C | 2.3µM* | 1.8µM* | -14% | 47 | -25% | -20%
COc1ccc(C(=O)NCCCNC(=O)c2ccc(C)nc2)cc1 | 4% | -18% | 8% | 5 | 2% | 1%
Cc1ccc(S(=O)(=O)N2CC(C)N(C(=O)N3CCOCC3)C2C)cc1 (stereo not given) | 5% | -1% | -2% | 10 | -4% | 0%
CCCCNC(=S)Nc1ccc([N+](=O)[O-])cc1 | ? | 23µM* | ? | -74* | ? | -15%
Cc1csc2nc(-c3cccc(NC(=O)c4ccccc4Cl)c3)cn12 | 18µM* | 18µM* | / | / | / | /
CN[C@H](CC(C)C)C(=O)N[C@H]1C(=O)N[C@@H](CC(N)=O)C(=O)N[C@H]2C(=O)N[C@H]3C(=O)N[C@H](C(=O)N[C@@H](C(=O)O)c4cc(O)cc(O)c4-c4cc3ccc4O)[C@H](O)c3ccc(c(Cl)c3)Oc3cc2cc(c3O[C@@H]2O[C@H](CO)[C@@H](O)[C@H](O)[C@H]2O[C@H]2C[C@](C)(N)C(O)[C@H](C)O2)Oc2ccc(cc2Cl)[C@H]1O (stereo not given in full) | -6% | -23% | / | / | / | /
CCOc1ccc(NC(=O)CSc2nc(-c3cccc(Cl)c3)nc3c2Cc2c(CO)cnc(C)c2O3)cc1 | -3% | 1% | / | / | / | /
C[C@@H](C(=O)Nc1ccc2ccccc2c1)[C@H]1C[C@]1(C)[C@H](NS(=O)(=O)c1ccccc1)c1ccccc1 | ? | 21µM* | -11% | ? | -1% | -9%
COc1ccccc1C1(CCNC(C)c2cccs2)CCOC(C(C)C)C1 (stereo not given) | ? | ? | ? | / | ? | -4%
Cc1cccc2cc(C#N)c(SCCN3CCCCC3)nc12 | ? | ? | ? | -59* | ? | -6%
CN(CC(=O)Nc1ccc(F)c(F)c1F)C(=O)c1nn(Cc2ccccc2)c(=O)c2ccccc12 | 0% | ? | -4% | -3 | -4% | 1%
Nc1[nH]n(-c2ccccc2)c(=O)c1N=Nc1ccc2c(c1)OCCO2 | ? | ? | -13% | -73* | -16% | -4%
CCOC(=O)/C=c1\s/c(=C\c2ccc3cc(OC)ccc3c2)c(=O)n1CC(=O)NCC1CCCO1 (stereo not given) | 9.2µM* | 6.5µM* | 17% | -7 | 12% | 5%
Cc1c(C(=O)N2CCCCCC2)c(S(=O)(=O)N(Cc2ccccc2)C(C)(C)C)c(C)n1C | ? | 21µM* | / | / | / | /
CCCCNC(=O)C(NC(=O)c1cccnc1)C(=O)c1ccccc1 (stereo not given) | -1% | 10% | 19% | 11 | 15% | /
SMILES | TDP1 cell CPT | DT40 TDP1 no CPT | HT1080 IDH1KD tx | IL1B secr inh | HT1080-NT tox | uPA surface inh
COc1ccc(NCc2cccn2-c2nnc(N3CCCCC3)s2)cc1OC | ? | 16µM* | / | / | / | /
O=C(Nc1ccccc1F)Nc1ccc([N+](=O)[O-])cc1Cl | ? | ? | 11% | ? | 5% | 1%
COC(=O)c1cc(CNC(=O)c2cccc3ccccc23)cc(NC(=O)c2ccccc2OC)c1 | 10%[9.04 µM] | ? | / | / | / | /
O=C(NCCCSc1ccccc1)c1cc(Br)ccc1O | ? | ? | 18µM* | -2 | ? | 4%
COc1ccc(N(C)S(=O)(=O)c2ccc(Cl)c(C(=O)NCC(C)(C)N3CCOCC3)c2)cc1 | 9.2µM* | 9.2µM* | -7% | 0 | 12% | -4%
C=Cc1ccc(CSc2nc(-c3ccc(OC)cc3)nc3c2Cc2c(CO)cnc(C)c2O3)cc1 | 5.8µM* | 5.2µM* | / | / | / | /
CC(C)=CCN1CCN(Cc2ccc(Sc3nncn3C)o2)CC1CCO (stereo not given) | 7% | 4% | 14% | -4 | 3% | 1%
O=C(NCCc1ccc(C(F)(F)F)cc1)C1CC(=O)N(c2ccc3c(c2)OCCO3)C1 (stereo not given) | ? | 21µM* | -15% | 21 | -2%[9.24 µM] | -20%
CC(C)OCCCNC(=O)CN1C(=O)c2cccnc2Sc2ccccc21 | -16% | -14% | / | / | / | /
Cc1ccc(C)c(N2CCN(C(=S)Nc3ccc4nc(N5CCOCC5)cc(C)c4c3)CC2)c1 | -12% | ? | -27% | 0 | -23% | 2%
COc1ccc(NC(=O)Cn2cnc3c(oc4ccccc43)c2=O)cc1OC | -16% | -12% | / | / | / | /
Clc1ccccc1CNc1nc2ccccc2c2nc(-c3cccnc3)nn12 | -20% | -4% | / | / | / | /
O=S1(=O)CC(N2CCN(CCO)CC2)CN1Cc1ccccc1 (stereo not given) | -1% | -2% | 3% | 35 | -5% | /
CCN1CCN(C(=O)c2ccc(CS(=O)(=O)Cc3ccccc3Cl)o2)CC1 | 0% | 1% | 6% | 5 | -1% | /
CCn1c2ccccc2c2cc(NC(=O)N3CCCCC3)ccc21 | 18µM* | 23µM* | ? | ? | -19% | /
O=C(CN1CCCCC1)Nc1cc(S(=O)(=O)N2CCOCC2)ccc1N1CCCC1 | -19% | -17% | 10% | -11 | -1% | 2%
COc1ccc(NC(=O)C2(C)CCN2Cc2cccc(OC)c2F)cc1OC (stereo not given) | 23µM* | 13µM* | 4% | ? | 12% | /
O=C(/C=C/c1cccs1)NC(=S)NNC(=O)c1ccccc1O | 5.2µM* | 4.6µM* | ? | 112 | -19% | -12%
COc1ccc2nc(NC(=O)CCc3cc(OC)c(OC)c(OC)c3)sc2c1 | ? | 21µM* | 0% | -63* | -1% | 2%
